Source: PubChem BioAssay (National Center for Advancing Translational Sciences (NCATS))
Sampled rows, rich in hits. Any-hit rate of the full collection: about 2%.
Rango complex inh = qHTS Assay for Inhibitors of Rango (Ran-regulated importin-beta cargo) - Importin beta complex formation | Importin subunit beta-1 (Homo sapiens), Q14974 | Rango CFP/YFP FRET sensor + importin beta, 45 min | Potency, µM (highest dose often 92.2 µM), inactives show at the highest dose inhibition of complex formation | actives 0.031% (n = 340,000) | AID 540263, 2011; calls by dose curve;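 note: 0% = DMSO wells and 100% = buffer wells lacking importin beta; nearly all actives have a fitted effect of over 15% in size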
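Inhibition scored from the CFP 486 nm/YFP 530 nm FRET ratio 45 min after adding 0.125 microM importin beta to 50 nM Rango biosensor preincubated 5 min with compound (room temperature, PBS with DTT, Tween-20, BSA). No-importin wells as positive control.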
Abeta yeast res = qHTS for compounds that reverse cellular toxicity of Amyloid beta (A-beta) peptide in yeast: Primary Screen. yeast expressing A-beta42, growth rescue, OD600, 48 h; response scale: 0% DMSO, 100% iron-clioquinol control. Potency, µM (doses to about 46.1 µM), usual class: activators. actives 0.063% (n = 410,000). AID 1347071, 2019; note: nearly all actives have a fitted effect of over 55% in size
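Yeast A-beta toxicity model in growth medium with pinned compounds, 48 h at 30 C; growth read as absorbance at 600 nm. Normalized to FeCl3/clioquinol equimolar mix (positive) and DMSO (negative).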
Rango dissoc inh = qHTS Assay for Inhibitors of RanGTP induced Rango (Ran-regulated importin-beta cargo) - Importin beta complex dissociation; actives 0.071% (n = 340,000); Biochemical FRET Rango-importin beta, RanGTP-induced dissociation; Potency, µM (titrated, usually from 46.1 µM), for the others: at the top dose activity change, negative = inhibition; calls by dose curve; note: % of control where 0% means no effect; nearly all actives have a fitted effect of over 45% in size
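Rango FRET biosensor (snurportin-1 IBB flanked by N-terminal EYFP and C-terminal CFP10) at 0.1 uM, with 0.25 uM importin beta in PBS, 1mM DTT, 0.02% Tween-20, 0.1% BSA. 0.6 uM Ran, 2mM GTP and 0.2 uM RCC1 were then added for 45 min at room temperature. Inhibition read as loss of FRET rise.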
TDP43 rescue = qHTS of TDP-43 Inhibitors; actives 1.8% (n = 410,000); AID 652104, 2013; Potency, µM (top dose mostly 46.1 µM), inactives show at the highest dose growth rescue (activation), actives largely listed as activators; TDP-43 expressing yeast growth rescue, BacTiter-Glo, 24 h; note: % of control where 0% means no effect; nearly all actives have a fitted effect of over 50% in size
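Yeast cells expressing TDP-43 under galactose induction are exposed to compounds for 24 hr at 30 deg C. BacTiter-Glo luminescence measures growth, so protective compounds score as activators.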
aSyn rescue = qHTS of alpha-syn Inhibitors; Yeast expressing alpha-synuclein, growth rescue, BacTiter-Glo, 24 h; Potency, µM (doses to about 46.1 µM), for inactives: top-dose growth rescue (activation), usual class: activators; actives 0.14% (n = 370,000); AID 652106, 2013; note: % of control where 0% means no effect; nearly all actives have a fitted effect of over 65% in size
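Readout is rescue of growth in alpha-synuclein-expressing yeast, so inhibitors of toxicity appear as activators. Growth after 24 hr at 30 deg C in galactose medium is quantified by luminescence.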
S-ASM inh = Inhibitors of Secretory Acid Sphingomyelinase (S-ASM): qHTS | Sphingomyelin phosphodiesterase (Homo sapiens), P17405 | placental ASM, HMU-PC fluorogenic substrate, 60 min | Potency, µM (highest dose often 57.5 µM), without a hit: top-dose activity change, negative = inhibition, actives largely listed as inhibitors | actives 0.006% (n = 340,000)
Target sequence (P17405 47-631 limits assumed): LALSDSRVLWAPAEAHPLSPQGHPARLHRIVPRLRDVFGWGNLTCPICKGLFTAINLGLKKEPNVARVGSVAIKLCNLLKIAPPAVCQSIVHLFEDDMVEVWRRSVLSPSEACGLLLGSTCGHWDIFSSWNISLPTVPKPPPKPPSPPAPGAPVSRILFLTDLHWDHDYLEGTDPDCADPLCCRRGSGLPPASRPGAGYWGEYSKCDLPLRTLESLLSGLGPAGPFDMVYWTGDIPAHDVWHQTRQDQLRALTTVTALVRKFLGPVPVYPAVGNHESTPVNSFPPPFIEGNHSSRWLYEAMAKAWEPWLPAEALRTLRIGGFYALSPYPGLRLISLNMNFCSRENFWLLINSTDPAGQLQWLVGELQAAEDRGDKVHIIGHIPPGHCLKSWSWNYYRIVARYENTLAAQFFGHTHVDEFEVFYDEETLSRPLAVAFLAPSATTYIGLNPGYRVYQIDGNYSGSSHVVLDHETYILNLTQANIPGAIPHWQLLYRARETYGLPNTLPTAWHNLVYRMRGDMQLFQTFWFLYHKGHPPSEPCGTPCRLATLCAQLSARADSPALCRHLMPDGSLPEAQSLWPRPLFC
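qHTS format. ASM enzyme prepared from human placenta hydrolyses the fluorogenic substrate HMU-PC0 (9 uM final) over 60 min at 37 °C after a 10 min compound preincubation.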
An asterisk follows results filed as active; i = inactive; ? = inconclusive; nt = no result given; [ ] = another dose, or the depositor's remark. Unless noted, calls come from the whole dose curve; as a rule, active = well fitted curve in the direction sought with a large enough effect; inconclusive = small, poorly fitted or top-dose-only effect, or another doubt; inactive = no such curve, though single readings can be large; an effect the other way counts as inactive or inconclusive. Potency is the fitted concentration of half-maximal effect.

SMILES	Rango complex inh	Abeta yeast res	Rango dissoc inh	TDP43 rescue	aSyn rescue	S-ASM inh
COc1cccc(Nc2nc(N)c([N+](=O)[O-])c(NCc3ccccc3)n2)c1	-4%	i	9%	25µM*	2%	?
CCNC(=S)N/N=C/c1cc(C)n(-c2ccc(Cl)cc2)c1C	-2%	i	10%	?	6%	-16%
CC(C)c1ccc(C2=CC(c3cccc(Cl)c3)n3c(nc4ccccc43)N2)cc1 (stereo not given)	nt	i	nt	18µM*	nt	nt
C(=N\n1cnnc1)/c1cccc(OCCOc2ccccc2)c1	2%	i	6%	?	3%	-4%
CC(C)c1ccc(C2=CC(c3cccc(Cl)c3)n3ncnc3N2)cc1 (stereo not given)	nt	i	nt	13µM*	nt	nt
N#CC1c2ccccc2-c2ccccc2N1C(=O)c1ccccc1 (stereo not given)	nt	i	nt	28µM*	22µM*	nt
COc1ccccc1C(=O)NCc1ccc2c(c1)CCN2C(=O)c1ccncc1	nt	i	nt	26%	nt	nt
C=C1CCN(Cc2ccccc2)S(=O)(=O)c2ccccc21	0%	i	5%	-12%	22µM*	-1%
O=C(Nc1ccc(F)c(F)c1)c1ccccc1-c1ccccc1	0%	7.1µM*	-10%	?	1%	-1%
CC(C)c1onc(C(=O)Nc2cccc(Cl)c2)c1[N+](=O)[O-]	6%	i	16%	10µM*	-5%	0%
O=C(/C=C/c1cccs1)Nc1nccs1	0%	i	-9%	11%	4%	17%
COc1ccc(-n2c(C)cc(C(=O)CCl)c2C)cc1	4%	i	9%	3.2µM*	11%	-1%
Fc1ccc(CNC(=S)Nc2ccccc2F)cc1	0%	?	12%	?	-1%	-1%
Cc1ccc2nc(Nc3cccc(C(F)(F)F)c3)c3nnnn3c2c1	nt	i	nt	13%	nt	nt
Cc1c(C(=O)Nc2cccc(C(F)(F)F)c2)oc2ccc(S(=O)(=O)N3CCOCC3)cc12	-1%	i	-10%	-11%	6%	22µM*
N/C(=N\OC(=O)c1cccc(F)c1)c1ccccn1	1%	i	18%	3.2µM*	-3%	-1%
C=CCn1c(C)cc(C(=O)COC(=O)c2cncc(Br)c2)c1C	2%	i	23%	20µM*	19%	-3%
O=C(Nc1ccc2c(c1)OCCO2)c1ccccc1	-1%	i	9%	-2%	-18%	0%
C(=C\c1ccnc2ccccc12)/c1cccnc1	nt	nt	nt	nt	-2%	nt
CCc1ccc(-n2nc(C)c3c(C)cc(=O)n(CC(=O)N4CCCc5ccccc54)c32)cc1	nt	i	nt	3%	nt	nt
Cc1ccc(S(=O)(=O)c2c(Nc3ccc(C)c(C)c3)sc(C(=O)c3ccc4c(c3)OCO4)c2N)cc1	nt	i	nt	7%	nt	nt
Cc1ccc(S(=O)(=O)Nc2ccc3nc(C)sc3c2)c(C)c1	?	i	-2%	13µM*	5%	-5%
COc1ccc(/C=C2\CCCC(C(=O)C(F)(F)F)=C2O)cc1	?	i	-18%	1%	0%	-25%
CCOC(=O)c1cccc(C2=CC(=O)C[C@H](c3ccc(OC)c(OC)c3)C2)c1	0%	i	33%	22µM*	1%	7%
CC(C)c1nn2c(=O)cc(COC(=O)c3cccc(NC(=O)c4cccs4)c3)nc2s1	nt	i	nt	22%	nt	nt
SMILES	Rango complex inh	Abeta yeast res	Rango dissoc inh	TDP43 rescue	aSyn rescue	S-ASM inh
Cc1ccc(-n2c(N)c(C(=O)N3CCN(C)CC3)sc2=S)cc1	0%	i	1%	4%	-6%	-2%
CCc1ccccc1NC(=O)Cn1nnc2sc3c(c2c1=O)CCC(C(C)(C)C)C3 (stereo not given)	nt	i	nt	8%	nt	nt
O=C(/C=C/c1ccc(F)cc1)N1CCCc2ccccc21	-3%	i	-5%	18µM*	3%	-4%
COc1ccc(C(=O)O/N=C2\C(=O)N(C)c3ccccc32)cc1	2%	nt	-10%	4µM*	5.6µM*	-4%
CCOC(=O)NN=C1c2ccccc2-c2ccccc21	-1%	i	3%	5µM*	-1%	-2%
CCOc1ccccc1NC(=O)Cn1c(=O)n(Cc2ccccc2)c(=O)c2cccnc21	nt	i	nt	-2%	nt	nt
Cn1cc(S(=O)(=O)CC(=O)Nc2ccc3c(c2)OCO3)c2ccccc21	-3%	i	0%	-21%	0%	0%
COc1ccc(-c2[nH]c(-c3ccc(OC)c(OC)c3)nc2SCC(=O)Nc2ccccc2)cc1	nt	i	nt	-13%	nt	nt
Cc1cccc(OCC(=O)Nc2nnc(S(=O)(=O)N3CCc4ccccc43)s2)c1	nt	i	nt	6%	-5%	nt
COc1ccc(NC(=O)CSc2ncccc2C(=O)O)cc1OC	nt	i	nt	26%	nt	nt
N/C(=C\c1ccccc1)c1ccncc1	nt	nt	nt	nt	0%	nt
Cc1cccc(N2CCN(S(=O)(=O)c3ccc4c(c3)C(C(C)C)C(=O)N4)CC2)c1C (stereo not given)	nt	i	nt	17%	10%	nt
Cc1cccc(C(=O)Nc2ccc3oc(-c4ccncc4)nc3c2)c1	nt	i	nt	23%	nt	nt
c1ccc(N2CCN(Cc3nnc(-c4ccc5c(c4)OCO5)o3)CC2)cc1	nt	i	nt	0%	nt	nt
N#Cc1cccc(C(=O)Nc2ccc(S(=O)(=O)Nc3nccs3)cc2)c1	?	i	9.2µM*	-11%	-2%[1.84 µM]	-1%
CC(=O)OC[C@@H]1CN(Cc2ccccc2)C[C@H](n2cnc3c(N4CCN(c5ccccc5)CC4)ncnc32)O1	nt	i	nt	18µM*	0%	nt
COc1ccc(NC(=O)CN(C)C(=O)c2cc3c(s2)CCCCC3)cc1	-4%	i	5%	28µM*	0%	-2%
CN(Cc1ccccc1)c1nc(-c2cccc([N+](=O)[O-])c2)nc2ccccc12	-2%	i	9%	14µM*	-11%	-7%
CC(=O)O[C@@]12CO[C@@H]1C[C@H](O)[C@@]1(C)C(=O)[C@H](O)C3=C(C)[C@@H](OC(=O)[C@H](O)[C@@H](NC(=O)OC(C)(C)C)c4ccccc4)C[C@@](O)([C@@H](OC(=O)c4ccccc4)[C@H]21)C3(C)C	nt	nt	nt	nt	2%	nt
Cc1ccc(O)c(-c2cc(-c3ccccc3[N+](=O)[O-])[nH]n2)c1	4%	i	-27%	?	22µM*	-10%
